Screens deposited in PubChem BioAssay by several laboratories.
The list is not random: actives were taken first. Their share in the collection is about 2.3%.
aSyn UTR inh = MLPCN primary screen, SNCA 5' untranslated region. 300,000 tested, 0.82% active. alpha-synuclein 5'UTR reporter, inhibitor activity. inhibition, % (tested at 7.5 µM). AID 1813, 2009; in the data active means inhibition above about 60%; inconclusive means no clear call, values can overlap the other calls;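 further: H4 neuroglioblastoma cells stably carrying SNCA 5'UTR luciferase fusion; 0% = DMSO wells and 100% = positive control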
Shn3 inh set2 = reduction of Shn3 3'UTR firefly luciferase signal, primary screen, Schnurri-3 inhibitor project, cell-based, Clone20 osteoblasts, set 2; 360,000 tested, 0.52% active; inhibition, % at 12.5 µM; Clone20 osteoblast Shn3 3'UTR firefly luciferase, 24 h;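 active means mean inhibition of at least 75% with every replicate also reaching 75%; inconclusive means mean inhibition at least 75% but some replicate below; inactive means mean inhibition below 75%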;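 further: 0% = median of neutral control wells and 100% = pilot-screen positive control compound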
697 NFkB inh = inhibitors of PMA/ionomycin-induced NF-kB reporter, 697 cells, primary screen, B-cell NF-kB inhibitor project, cell-based, luminescence, uHTS | 697 B-cell NF-kB luciferase reporter, 16 h | inhibition, % at 4 µM | 330,000 tested, 0.33% active; in the data active means inhibition above about 35%
Jurkat NFkB inh = inhibitors of induced NF-kB luciferase reporter, primary screen, TCR NF-kB activation inhibitor project, cell-based, luminescence, uHTS; 330,000 tested, 0.53% active; inhibition, % at 4 µM; AID 435003, 2010; Jurkat, PMA/ionomycin-induced NF-kB luciferase reporter; in the data active means inhibition above about 50%
TAG inh = inhibitors of triacylglycerol accumulation, primary screen, cell-based, uHTS, fluorescence, H9c2. H9c2 cells, Nile Red lipid (TAG) fluorescence; cells loaded with 200 µM oleic acid. inhibition, % at 12.5 µM. 230,000 tested, 0.66% active. AID 651582, 2012;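 active means pattern-corrected inhibition of lipid staining of at least 50% with the nuclear-stain viability signal not falling by more than 50%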;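 further: 0% = DMSO wells and 100% = triacsin C control wells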
Gli-Sufu antag = Gli-Sufu pathway antagonists, primary screen, luciferase luminescence, Sufu-KO-LIGHT cells, uHTS; Sufu-KO-LIGHT fibroblasts, Gli luciferase reporter luminescence; inhibition, % at 5 µM; 340,000 tested, 0.74% active;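 active means inhibition above about 55%, limit read from the data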;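 further: 0% = DMSO-treated cells and 100% = wells with medium but no cells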
Jurkat NFkB conf = PMA/ionomycin-induced NF-kB reporter inhibitors, Jurkat retest, confirmation, T-cell NF-kB inhibitor project, cell-based, luminescence, single concentration. Jurkat NF-kB luciferase, 16 h. inhibition, % at 4 µM. 2,700 tested, 27% active. shares compounds with Jurkat NFkB inh. AID 435020, 2010;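 active means inhibition reaching about 45% at 4 µM in either replicate, limit read from the data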;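 further: plate controls were PMA/ionomycin stimulated DMSO wells for no effect and unstimulated DMSO wells for full effect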
Starred values were filed as active, the others as inactive; ? = inconclusive; . = no result shown.

SMILES	aSyn UTR inh	Shn3 inh set2	697 NFkB inh	Jurkat NFkB inh	TAG inh	Gli-Sufu antag	Jurkat NFkB conf
Cc1sc2ncnc(N3CCN(S(=O)(=O)c4ccc(Br)cc4)CC3)c2c1C	-1.7	83.4	-38.8	17.4	-20.8	49.6	.
CCCCNC(=O)COC(=O)c1cc(S(=O)(=O)N2CCCCCC2)ccc1OC	-7.2	12.2	4.8	20.5	8.8	-3.3	.
Cc1ccc(OCc2cc(C(=O)N(C)CC3CCOCC3)no2)cc1C	-103.7	-90.4	-107.0	-67.0	.	-51.9	.
CCN(c1cc(C)cc(C)c1)S(=O)(=O)c1nnc(NC(=O)C(C)(C)C)s1	2.0	0.5	-2.3	8.6	.	8.4	.
CCOC(=O)c1c(NC(=O)c2cccc(N3C(=O)CCC3=O)c2)sc(C)c1C	-2.2	-14.8	-3.0	-10.0	.	6.7	.
CCCCc1ccc(NC(=O)N[C@@H](C)C(=O)O)cc1	19.7	17.0	18.0	-3.3	5.7	-5.0	.
COc1ccc(S(=O)(=O)N2CCCOC2CNC(=O)C(=O)NCCCn2ccnc2)cc1 (stereo not drawn)	0.4	3.3	21.0	-0.6	.	1.3	.
CC1(C)CC(=O)N(c2cccc(Cl)c2)C(=O)C1	2.0	-14.2	23.3	12.9	.	9.7	.
CCCCCn1c(=O)[nH]c2cc(C(=O)NC3CCN(Cc4ccccc4)CC3)ccc2c1=O	-40.1	51.7	-53.6	51.1*	14.2	8.4	35.8
COC(=O)CN(c1ccc(OC)cc1)S(=O)(=O)c1c(C)noc1C	15.8	-4.3	-32.0	-5.2	9.9	-0.9	.
CCc1ccc(C(=O)COC(=O)c2cc([N+](=O)[O-])ccc2NCCO)cc1	-24.4	25.6	-0.9	6.0	.	14.9	.
COc1ccc(OC)c(CCNC(=O)Cn2nc(C)c3c(C)n(-c4ccc(C)cc4)nc3c2=O)c1	25.2	58.9	14.4	55.7*	.	-1.6	66.5*
O=c1cc([O-])[n+]2c3n1CCCN3CCC2	15.8	15.5	3.6	2.1	.	-0.9	.
Clc1ccc(-c2cc(-c3ccccc3)on2)cc1	.	-139.2	-209.8	-173.2	-2.7	-97.5	-91.6
COc1ccc(/C=N/NC(=S)NC2CCS(=O)(=O)C2)cc1OC (stereo not drawn)	26.6	4.3	-3.9	-20.6	.	11.0	.
CC1=C(C(=O)OCc2ccc3c(c2)OCO3)C(c2ccc(Cl)cc2)NC(=O)N1 (stereo not drawn)	41.3	12.2	-17.7	71.0*	.	-6.5	63.7*
Cc1cccnc1NC(=S)NC(=O)c1cccs1	-398.5	-52.5	-183.3	-180.9	.	-94.3	-98.5
O=C(NCCSc1ccccc1)c1ccc(Br)cc1	-66.7	-106.5	-169.6	-165.9	.	-110.7	-100.2
CCc1cc(=O)oc2cc(OC(C)=O)cc(OC(C)=O)c12	-30.9	10.9	0.6	-4.1	.	1.5	.
Cc1ccc(C)c(CN2C(=O)COc3ccccc32)c1	1.0	6.2	-17.9	-14.0	-8.4	6.4	.
S=c1[nH]nc(-c2cc(-c3ccccc3)n[nH]2)n1/N=C/c1ccccc1	-35.4	-19.0	-21.7	1.2	2.5	9.3	.
Nc1nc(SCC(=O)Nc2cc(S(=O)(=O)N3CCOCC3)ccc2Cl)n[nH]1	20.4	11.0	8.1	1.1	-13.3	-11.7	.
O=[N+]([O-])c1ccc(CN2CCCCCC2)cc1	4.4	-3.4	7.4	5.6	.	21.7	.
Nc1cc(Cl)nc(N/N=C/c2ccccc2[N+](=O)[O-])n1	-188.0	-65.1	-59.6	-54.0	-0.2	5.5	.
CCCC1=Nc2cc(C(=O)NCCCOCC)ccc2Sc2ccccc21	66.5*	17.2	-179.0	57.4*	79.3*	43.8	51.3*
SMILES	aSyn UTR inh	Shn3 inh set2	697 NFkB inh	Jurkat NFkB inh	TAG inh	Gli-Sufu antag	Jurkat NFkB conf
Cc1ccsc1/C=N/NC(=O)c1cc(-c2ccncc2)nc2ccccc12	67.4*	-2.3	23.6	58.2*	.	44.9	55.5*
OCCC1CN(Cc2ccccc2O)CCN1CCc1ccccc1 (stereo not drawn)	-37.3	3.3	3.2	15.4	16.3	11.4	.
CN(C)/C=C/C(=O)c1ccc(Cl)cc1Cl	-12.7	-3.0	8.2	-0.5	-4.0	-7.9	.
Cc1cc(C)c(CN2CCN(C(=O)Cn3cnc4c(OCc5ccccc5)ncnc43)CC2)c(C)c1	.	80.0	33.2	59.0*	-3.5	45.6	59.4*
Cc1ccc([C@@H]2[C@@H]3C(=O)N(c4ccccc4)C(=O)[C@@H]3[C@]3(C)C(=O)N(Cc4ccccc4)CC(=O)N23)o1	4.2	2.5	-2.4	4.3	-1.6	3.4	.
CN1CCN(/N=C/c2ccc(N(C)c3ccccc3)cc2)CC1	-21.4	4.6	-7.2	-32.4	-1.1	3.5	.
CCOC(=O)N1CCN(C(=O)C2CCCN(Cc3nc(-c4ccc(Cl)cc4)oc3C)C2)CC1 (stereo not drawn)	6.6	40.3	-12.3	58.8*	1.2	9.1	54.6*
O=C(N/N=C/c1ccc(Cl)cc1)c1cc(-c2cccnc2)nc2ccccc12	43.3	-19.1	-41.8	65.6*	47.1	-18.3	14.8
N#Cc1ccccc1Cn1cc(/C=N/Nc2ccc([N+](=O)[O-])cn2)c2ccccc21	6.5	78.4	-14.8	67.4*	-9.9	12.3	-5.9
O=C(NCC(c1ccco1)N1CCc2ccccc2C1)c1ccc(Cl)cc1 (stereo not drawn)	-11.4	1.6	15.1	2.6	-12.2	-1.7	.
CCCCC(=O)Nc1nnc(SCC(=O)N2CCN(c3ccccc3OC)CC2)s1	5.0	-1.4	-23.5	-21.9	13.3	4.6	.
O=C(OCC(O)C(O)C(O)COC(=O)c1ccccc1)c1ccccc1 (stereo not drawn)	.	3.1	.	.	.	6.2	.
CCSc1nc2ccccc2n1C(=O)/C=C\c1ccc(OC)c(OC)c1	-112.1	-14.8	-135.8	53.1*	21.3	0.4	41.7
CCOC(=O)Nc1nc(-c2ccccc2)c(C(=O)c2ccccc2)s1	116.7*	22.4	-6.9	51.4*	.	49.3	49.9*
O=C(O)/C=C/c1cccc(NC(=O)Nc2ccc([N+](=O)[O-])cc2)c1	8.0	-5.4	3.4	-5.8	.	5.3	.
COc1cc(C(=O)N2CCN(c3cccc(C)c3C)CC2)cc(OC)c1OC	?	28.7	-41.8	62.9*	55.7*	49.0	43.5
CC(C)(C)c1cc(NC(=O)c2cccs2)no1	-76.5	-75.4	-189.3	-158.1	13.2	-100.0	-80.5
O=C(Cc1ccc(N2CCNC2=O)cc1)N1CCCC(Nc2ccc(F)c(F)c2)C1 (stereo not drawn)	13.2	22.2	-52.9	63.0*	41.2	-3.3	16.3
CC1=Nc2cc(C(=O)NCC3CCCO3)ccc2Sc2ccc(Br)cc21 (stereo not drawn)	-112.9	.	-28.1	51.9*	-1.1	-3.3	13.2
Cn1c(=O)[nH]c(=O)c2c1nc(CN1CCN(c3cccc(Cl)c3)CC1)n2Cc1ccccc1Cl	17.1	-14.9	-30.5	56.9*	-0.8	7.1	12.3
COc1ccc(OC)c(C2CC(=O)c3c([nH]c(C(=O)OC(C)C)c3C)C2)c1 (stereo not drawn)	10.6	24.5	-19.1	59.8*	.	.	57.6*
Oc1cccc(/C=N/N=C/c2cccc(O)c2O)c1O	-70.4	-61.5	-191.1	80.6*	.	15.5	-20.9
